Test results reported in PubChem BioAssay AID2061324 (National Center for Advancing Translational Sciences (NCATS), 2025).
Results filed as inconclusive are left out. Activity calls are given as the source filed them. The call rests on the fitted dose curve; in most records, active means well fitted inhibition curve with a large enough effect; inconclusive means small, poorly fitted or top-dose-only effect; inactive means flat fitted curve, though single readings scatter.

Assay: Identification of antibody-drug conjugate (ADC) payloads which are substrates of ATP-binding cassette drug efflux transporters: ABCG2-HEK293-pcDNA cell line
Conditions: ABCG2-HEK293 transfected cells viability, CellTiter-Glo, 48 h
Description: Antibody-drug conjugates (ADCs) feature an antibody recognizing a specific protein joined to a potent toxic payload. Numerous antibody-drug conjugates have received FDA approval; however, clinical resistance arises. Resistance mechanisms include decreased expression or mutation of the antibody target, impaired payload release, or increased expression of ATP-binding cassette (ABC) efflux transporters associated with multidrug resistance. We therefore sought to characterize the interaction of ABC multidrug transporters with ADC payloads. We performed a high-throughput screen with 27 common ADC payloads using cells lines expressing ABC transporters P-glycoprotein (P-gp, encoded by ABCB1) or ABCG2 (encoded by ABCG2). Confirmatory assays were also performed using cells transfected to express P-gp, ABCG2, or MRP1 (encoded by ABCC1). Several commonly used ADC payloads were substrates of P-gp, including calicheamicin gamma1, monomethyl auristatin E, DM1, and DM4. All the pyrrolobenzodiazepines tested - SJG136, SGD-1882, SG2057, and SG3199 - were substrates of P-gp, ABCG2, and MRP1. […] These findings highlight the risk of transporter-mediated resistance with certain ADC payloads and underscore the importance of selecting payloads that evade ABC transporter recognition in future ADC development.
HEK-293 cells were transfected with empty vector (pcDNA) or vector containing the human ABCB1 (MDR-19), ABCG2 (R-5), or ABCC1 gene (MRP1) and were maintained in EMEM with 2 mg/mL G418 added to maintain transporter expression. The HeLa derivative KB-3-1 and the P-gp overexpressing KB-8-5-11 subline were maintained in DMEM; KB-8-5-11 additionally received 100 ng/mL colchicine. H460 parental cells were obtained from the Division of Cancer Treatment and Diagnosis Tumor Repository, National Cancer Institute at Frederick, MD and were cultured in RPMI. The ABCG2 expressing subline H460 MX20 was generated by selecting H460 cells in 20 nM mitoxantrone. Media in all cases was supplemented with 10% FBS and 1% penicillin-streptomycin. We explored 27 common ADC payloads, in two orthogonal, paired cell line sets-a drug selected and transfected set for each transporter--to identify substrates of the ABC transporters P-gp and ABCG2. Compounds were sourced from Levena Biopharma (San Diego, CA), Selleck Chem (Houston, TX), ChemieTek (Indianapolis, IN), or Microsource Discovery Systems (Gaylordsville, CT). Screening was performed as previously described. Briefly, cells were plated at a density of 500 cells/well in 1536 well plates with compounds added using a 1536-head pin tool (Kalypsys, San Diego CA). Cells were incubated with cytotoxic drugs and processed with CellTiter Glo reagent (Promega, Madison, WI) to determine viability after 48 hours. P-gp substrates were identified by comparing compound activity between paired sets of low-expressing (sensitive) and over-expressing (resistant) cell lines.

SMILES	Potency
CC[C@@]1(O)C(=O)OCc2c1cc1n(c2=O)Cc2cc3ccccc3nc2-1	15 nM (active)
COc1cc2cc(c1Cl)N(C)C(=O)C[C@H](OC(=O)[C@H](C)N(C)C(=O)CCS)[C@]1(C)OC1[C@H](C)C1C[C@@](O)(NC(=O)O1)[C@H](OC)/C=C/C=C(\C)C2 (some centres not stated)	9.5 nM (active)
CC[C@H](C)[C@H](NC(=O)[C@H]1CCCCN1C)C(=O)N(C)[C@H](C[C@@H](OC(C)=O)c1nc(C(=O)N[C@@H](Cc2ccccc2)C[C@H](C)C(=O)O)cs1)C(C)C	23.8 nM (active)
COc1cc2cc(C(=O)N3C[C@@H](CCl)c4c3cc(O)c3ccccc43)[nH]c2c(OC)c1OC	7.5 nM (active)
CC[C@H](C)[C@@H]([C@@H](CC(=O)N1CCC[C@H]1[C@H](OC)[C@@H](C)C(=O)N[C@H](C)[C@@H](O)c1ccccc1)OC)N(C)C(=O)[C@@H](NC(=O)[C@H](C(C)C)N(C)C)C(C)C	9.5 nM (active)
COc1cc2cc(c1Cl)N(C)C(=O)C[C@H](OC(=O)[C@H](C)N(C)C(=O)CCC(C)(C)S)[C@]1(C)OC1[C@H](C)C1C[C@@](O)(NC(=O)O1)[C@H](OC)/C=C/C=C(\C)C2 (some centres not stated)	2.4 nM (active)
COc1cc2cc(c1Cl)N(C)C(=O)C[C@H](OC(=O)C(C)C)[C@]1(C)O[C@H]1[C@H](C)[C@@H]1C[C@@](O)(NC(=O)O1)[C@H](OC)C=CC=C(C)C2	1.1 nM (active)
